Binding signal data for one sequence are collected here from paper PMC7862700, “An all-to-all approach to the identification of sequence-specific readers for epigenetic DNA modifications on cytosine”.

Common to all, as to assay: DAPPL (digital affinity profiling via proximity ligation, sequencing); 10 mM Tris-HCl pH 7.5, 50 mM NaCl, 1 mM DTT, 4% glycerol, room temperature, 30 min; GST-TFs on glutathione beads, 16-mer random dsDNA library, 0.1% formaldehyde crosslink after washing; high values mean tight binding
For one experiment, the target named is T1, FLI1 (Homo sapiens, UniProt Q01543 1-452).
T1 sequence: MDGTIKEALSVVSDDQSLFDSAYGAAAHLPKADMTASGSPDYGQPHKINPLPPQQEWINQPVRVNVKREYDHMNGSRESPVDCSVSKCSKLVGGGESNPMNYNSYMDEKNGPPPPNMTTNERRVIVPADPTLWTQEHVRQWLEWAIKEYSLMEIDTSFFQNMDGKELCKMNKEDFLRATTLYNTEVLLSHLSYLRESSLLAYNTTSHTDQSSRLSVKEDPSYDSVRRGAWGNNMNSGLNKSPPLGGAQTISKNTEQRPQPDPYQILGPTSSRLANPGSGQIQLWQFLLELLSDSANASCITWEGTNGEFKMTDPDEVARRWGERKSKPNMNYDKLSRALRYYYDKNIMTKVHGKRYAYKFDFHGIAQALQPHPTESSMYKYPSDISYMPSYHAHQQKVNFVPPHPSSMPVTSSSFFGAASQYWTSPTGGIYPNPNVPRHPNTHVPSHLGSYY
The conditions noted are these: protein: recombinant; tags: N-terminal GST; dsDNA, one strand shown. An outline of the steps:
(§1)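 Pools were built from human transcription factors expressed in yeast as GST fusions, captured on glutathione beads and DNA-barcoded, along with a tag-only sample. Incubation with 200 nmole of a 16-mer random double-stranded DNA library lasted 30 min at room temperature in Tris/NaCl/DTT/glycerol buffer, and was followed by washing, 0.1% formaldehyde crosslinking, proximity ligation, PCR amplification and Illumina NextSeq500 sequencing. Binding signal is the quotient of each hexamer's read frequency for a factor and its frequency for the tag-only sample.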

A further experiment concerns the target T2, ELK1 (Homo sapiens, UniProt P19419 1-428).
T2 sequence: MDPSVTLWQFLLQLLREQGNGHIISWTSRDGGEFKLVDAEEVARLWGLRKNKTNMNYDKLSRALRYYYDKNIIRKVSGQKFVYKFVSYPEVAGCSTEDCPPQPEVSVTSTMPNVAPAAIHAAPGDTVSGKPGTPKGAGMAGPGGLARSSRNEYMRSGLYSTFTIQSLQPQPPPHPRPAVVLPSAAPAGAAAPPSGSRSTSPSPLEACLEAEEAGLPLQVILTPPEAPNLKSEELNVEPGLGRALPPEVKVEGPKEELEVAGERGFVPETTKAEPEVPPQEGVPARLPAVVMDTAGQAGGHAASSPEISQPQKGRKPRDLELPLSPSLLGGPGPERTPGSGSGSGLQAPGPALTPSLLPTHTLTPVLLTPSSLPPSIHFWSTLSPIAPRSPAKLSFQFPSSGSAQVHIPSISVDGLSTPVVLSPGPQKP
The conditions noted are these: protein: recombinant; tags: N-terminal GST; dsDNA, one strand shown. The method in brief: as §1

A further experiment deals with T3, GABPA (Homo sapiens, UniProt Q06546 1-454).
T3 sequence: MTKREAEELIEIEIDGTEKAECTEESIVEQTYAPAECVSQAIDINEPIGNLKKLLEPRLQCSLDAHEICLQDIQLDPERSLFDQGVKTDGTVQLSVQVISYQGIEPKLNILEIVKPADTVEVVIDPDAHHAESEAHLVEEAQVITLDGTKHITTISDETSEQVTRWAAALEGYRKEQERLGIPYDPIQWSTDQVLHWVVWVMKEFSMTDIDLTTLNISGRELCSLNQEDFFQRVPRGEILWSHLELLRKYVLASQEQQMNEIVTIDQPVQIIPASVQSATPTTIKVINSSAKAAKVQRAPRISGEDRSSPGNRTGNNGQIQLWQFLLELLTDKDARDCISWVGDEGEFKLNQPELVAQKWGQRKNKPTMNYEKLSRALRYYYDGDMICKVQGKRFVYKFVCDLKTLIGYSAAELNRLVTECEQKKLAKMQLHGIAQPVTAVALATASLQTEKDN
As to conditions: protein: recombinant; tags: N-terminal GST; dsDNA, one strand shown. An outline of the steps:
as §1

In another experiment the target is T4, ERG (Homo sapiens, UniProt P11308 1-479).
T4 sequence: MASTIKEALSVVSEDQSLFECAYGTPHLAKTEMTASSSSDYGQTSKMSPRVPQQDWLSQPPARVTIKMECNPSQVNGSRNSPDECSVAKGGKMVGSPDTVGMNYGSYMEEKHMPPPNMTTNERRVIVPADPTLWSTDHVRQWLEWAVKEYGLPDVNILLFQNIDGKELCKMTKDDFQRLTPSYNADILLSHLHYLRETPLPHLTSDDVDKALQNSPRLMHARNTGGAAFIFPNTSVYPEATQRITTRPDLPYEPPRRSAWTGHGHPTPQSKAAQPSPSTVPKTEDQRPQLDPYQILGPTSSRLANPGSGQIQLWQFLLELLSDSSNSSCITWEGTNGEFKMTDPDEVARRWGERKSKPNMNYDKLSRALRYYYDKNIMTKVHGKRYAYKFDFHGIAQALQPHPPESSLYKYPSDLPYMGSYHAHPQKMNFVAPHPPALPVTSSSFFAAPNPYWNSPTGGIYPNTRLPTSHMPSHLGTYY
As to conditions: protein: recombinant; tags: N-terminal GST; dsDNA, one strand shown. The method in brief: as §1

A further experiment addresses ELF1 (Homo sapiens, UniProt P32519 1-619). As to conditions: protein: recombinant; tags: N-terminal GST; dsDNA, one strand shown. The method in brief: as §1
A further experiment concerns the target T5, EHF (Homo sapiens, UniProt Q9NZC4 1-300).
T5 sequence: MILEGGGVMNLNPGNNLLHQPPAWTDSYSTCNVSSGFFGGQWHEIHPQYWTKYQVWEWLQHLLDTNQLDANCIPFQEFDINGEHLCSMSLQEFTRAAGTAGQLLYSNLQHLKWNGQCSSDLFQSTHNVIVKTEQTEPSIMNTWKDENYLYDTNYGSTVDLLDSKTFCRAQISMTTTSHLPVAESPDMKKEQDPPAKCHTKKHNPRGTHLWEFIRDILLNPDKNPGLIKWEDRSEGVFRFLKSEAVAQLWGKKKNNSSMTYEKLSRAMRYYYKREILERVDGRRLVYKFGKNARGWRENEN
The conditions noted are these: protein: recombinant; tags: N-terminal GST; dsDNA, one strand shown. An outline of the steps: as §1

The target in a further experiment is SPI1 (Homo sapiens, UniProt P17947 1-270). As to conditions: protein: recombinant; tags: N-terminal GST; dsDNA, one strand shown. The method in brief: as §1
The next experiment addresses SPIB (Homo sapiens, UniProt Q01892 1-262). As to conditions: protein: recombinant; tags: N-terminal GST; dsDNA, one strand shown. The method in brief:
as §1

For another experiment, the target named is T6, ELK3 (Homo sapiens, UniProt P41970 1-407).
T6 sequence: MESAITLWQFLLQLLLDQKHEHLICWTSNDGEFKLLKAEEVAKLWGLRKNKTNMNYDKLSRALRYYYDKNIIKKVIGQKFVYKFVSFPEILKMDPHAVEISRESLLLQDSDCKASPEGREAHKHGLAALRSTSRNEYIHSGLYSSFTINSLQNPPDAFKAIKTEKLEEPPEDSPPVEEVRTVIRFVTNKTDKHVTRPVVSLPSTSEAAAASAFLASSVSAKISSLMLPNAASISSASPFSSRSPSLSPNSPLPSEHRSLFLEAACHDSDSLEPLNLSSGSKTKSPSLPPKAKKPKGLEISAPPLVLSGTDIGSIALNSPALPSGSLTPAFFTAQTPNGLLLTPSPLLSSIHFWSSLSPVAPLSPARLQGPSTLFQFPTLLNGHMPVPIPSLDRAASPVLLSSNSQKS
As to conditions: protein: recombinant; tags: N-terminal GST; dsDNA, one strand shown. An outline of the steps: as §1

For a further experiment, the target named is T7, FEV (Homo sapiens, UniProt Q99581 1-238).
T7 sequence: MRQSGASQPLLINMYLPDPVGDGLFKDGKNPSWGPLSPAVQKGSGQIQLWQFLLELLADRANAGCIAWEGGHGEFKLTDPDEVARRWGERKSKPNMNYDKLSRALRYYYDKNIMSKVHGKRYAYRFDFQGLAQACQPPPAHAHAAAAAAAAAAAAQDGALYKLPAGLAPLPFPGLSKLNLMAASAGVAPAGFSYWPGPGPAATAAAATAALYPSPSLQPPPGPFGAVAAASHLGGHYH
The conditions noted are these: protein: recombinant; tags: N-terminal GST; dsDNA, one strand shown. An outline of the steps: as §1

Another experiment addresses ETV5 (Homo sapiens, UniProt P41161 1-510). The conditions noted are these: protein: recombinant; tags: N-terminal GST; dsDNA, one strand shown. The method in brief: as §1
Another experiment deals with HSF1 (Homo sapiens, UniProt Q00613 1-529). The conditions noted are these: protein: recombinant; tags: N-terminal GST; chain copies: 3; dsDNA, one strand shown. The method in brief:
as §1

The target in a further experiment is T8, SPIC (Homo sapiens, UniProt Q8N5J4 1-248).
T8 sequence: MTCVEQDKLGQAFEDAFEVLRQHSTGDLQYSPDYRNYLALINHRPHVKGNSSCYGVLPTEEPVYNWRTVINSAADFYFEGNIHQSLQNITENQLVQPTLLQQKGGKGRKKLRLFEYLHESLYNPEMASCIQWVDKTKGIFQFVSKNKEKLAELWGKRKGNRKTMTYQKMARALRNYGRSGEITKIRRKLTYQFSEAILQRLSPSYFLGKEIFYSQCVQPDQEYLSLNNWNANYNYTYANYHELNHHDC
The conditions noted are these: protein: recombinant; tags: N-terminal GST; dsDNA, one strand shown. An outline of the steps:
as §1

A further experiment has as its target ELF4 (Homo sapiens, UniProt Q99607 1-663). The conditions noted are these: protein: recombinant; tags: N-terminal GST; dsDNA, one strand shown. The method in brief:
as §1

The target of another experiment is T9, ELK4 (Homo sapiens, UniProt P28324-2 1-405).
T9 sequence: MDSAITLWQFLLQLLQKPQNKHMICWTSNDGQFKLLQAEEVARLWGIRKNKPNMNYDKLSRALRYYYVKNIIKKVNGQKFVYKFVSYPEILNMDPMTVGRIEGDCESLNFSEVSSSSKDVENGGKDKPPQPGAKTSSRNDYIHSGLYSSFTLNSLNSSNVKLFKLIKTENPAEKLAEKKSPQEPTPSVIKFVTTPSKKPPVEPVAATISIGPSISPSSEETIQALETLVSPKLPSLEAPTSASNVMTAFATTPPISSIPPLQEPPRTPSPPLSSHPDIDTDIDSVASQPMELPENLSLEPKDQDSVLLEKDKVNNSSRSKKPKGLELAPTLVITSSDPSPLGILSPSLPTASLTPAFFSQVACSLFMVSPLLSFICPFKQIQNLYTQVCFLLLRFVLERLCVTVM
The conditions noted are these: protein: recombinant; tags: N-terminal GST; dsDNA, one strand shown. An outline of the steps:
as §1

For another experiment, the target named is T10, ETV2 (Homo sapiens, UniProt O00321 1-342).
T10 sequence: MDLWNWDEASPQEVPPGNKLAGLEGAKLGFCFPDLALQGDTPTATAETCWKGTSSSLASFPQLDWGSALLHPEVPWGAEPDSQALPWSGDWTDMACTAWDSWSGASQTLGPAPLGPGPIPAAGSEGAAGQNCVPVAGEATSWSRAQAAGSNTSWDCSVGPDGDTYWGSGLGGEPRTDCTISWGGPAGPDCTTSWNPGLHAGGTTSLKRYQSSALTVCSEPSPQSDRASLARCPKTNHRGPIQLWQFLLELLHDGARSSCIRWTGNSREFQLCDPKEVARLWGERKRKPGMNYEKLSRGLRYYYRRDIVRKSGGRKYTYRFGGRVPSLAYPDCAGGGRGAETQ
The conditions noted are these: protein: recombinant; tags: N-terminal GST; dsDNA, one strand shown. The method in brief:
as §1

In a further experiment the target is T11, ELF3 (Homo sapiens, UniProt P78545 1-371).
T11 sequence: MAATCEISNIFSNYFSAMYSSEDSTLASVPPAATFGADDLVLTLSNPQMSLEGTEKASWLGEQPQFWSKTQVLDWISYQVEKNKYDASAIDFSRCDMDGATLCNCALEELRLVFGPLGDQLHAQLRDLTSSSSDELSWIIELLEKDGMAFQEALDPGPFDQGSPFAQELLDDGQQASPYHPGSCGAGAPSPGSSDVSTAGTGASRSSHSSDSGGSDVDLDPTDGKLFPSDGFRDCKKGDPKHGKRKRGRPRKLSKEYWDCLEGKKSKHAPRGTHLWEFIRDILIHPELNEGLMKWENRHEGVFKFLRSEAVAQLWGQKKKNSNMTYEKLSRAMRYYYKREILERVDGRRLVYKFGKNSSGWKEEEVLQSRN
The conditions noted are these: protein: recombinant; tags: N-terminal GST; dsDNA, one strand shown. The method in brief: as §1

A further experiment deals with ETV1 (Homo sapiens, UniProt P50549 1-477). As to conditions: protein: recombinant; tags: N-terminal GST; dsDNA, one strand shown. The method in brief: as §1
ETV1, sequence (P50549 whole entry): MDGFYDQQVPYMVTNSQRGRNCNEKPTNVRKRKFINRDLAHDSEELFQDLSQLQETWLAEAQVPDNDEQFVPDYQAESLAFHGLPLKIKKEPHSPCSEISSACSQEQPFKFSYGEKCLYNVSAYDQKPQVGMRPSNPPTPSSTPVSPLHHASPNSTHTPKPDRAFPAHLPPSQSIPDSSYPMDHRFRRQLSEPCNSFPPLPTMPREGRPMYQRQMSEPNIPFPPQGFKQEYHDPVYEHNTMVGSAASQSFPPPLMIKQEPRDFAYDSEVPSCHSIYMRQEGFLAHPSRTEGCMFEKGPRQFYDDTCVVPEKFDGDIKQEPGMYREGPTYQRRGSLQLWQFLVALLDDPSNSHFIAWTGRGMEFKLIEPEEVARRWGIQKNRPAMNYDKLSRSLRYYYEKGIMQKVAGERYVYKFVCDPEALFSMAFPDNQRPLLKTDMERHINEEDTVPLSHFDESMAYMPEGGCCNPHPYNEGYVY

ETV5, sequence (P41161 whole entry): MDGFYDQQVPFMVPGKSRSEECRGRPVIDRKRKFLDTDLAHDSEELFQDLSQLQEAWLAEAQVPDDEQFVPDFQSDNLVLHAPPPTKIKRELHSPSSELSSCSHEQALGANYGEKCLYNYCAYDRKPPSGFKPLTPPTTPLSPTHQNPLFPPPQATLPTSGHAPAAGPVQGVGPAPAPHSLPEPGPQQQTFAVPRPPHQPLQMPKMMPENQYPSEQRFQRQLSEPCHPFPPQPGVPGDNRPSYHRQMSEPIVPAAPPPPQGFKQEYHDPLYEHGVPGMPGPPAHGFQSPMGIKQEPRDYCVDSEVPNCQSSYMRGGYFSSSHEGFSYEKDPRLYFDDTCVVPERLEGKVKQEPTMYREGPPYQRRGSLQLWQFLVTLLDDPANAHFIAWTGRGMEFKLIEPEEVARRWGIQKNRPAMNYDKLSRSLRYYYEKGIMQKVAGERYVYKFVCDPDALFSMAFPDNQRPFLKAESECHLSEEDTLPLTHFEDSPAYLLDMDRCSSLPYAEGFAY
ELF4, sequence (Q99607 whole entry): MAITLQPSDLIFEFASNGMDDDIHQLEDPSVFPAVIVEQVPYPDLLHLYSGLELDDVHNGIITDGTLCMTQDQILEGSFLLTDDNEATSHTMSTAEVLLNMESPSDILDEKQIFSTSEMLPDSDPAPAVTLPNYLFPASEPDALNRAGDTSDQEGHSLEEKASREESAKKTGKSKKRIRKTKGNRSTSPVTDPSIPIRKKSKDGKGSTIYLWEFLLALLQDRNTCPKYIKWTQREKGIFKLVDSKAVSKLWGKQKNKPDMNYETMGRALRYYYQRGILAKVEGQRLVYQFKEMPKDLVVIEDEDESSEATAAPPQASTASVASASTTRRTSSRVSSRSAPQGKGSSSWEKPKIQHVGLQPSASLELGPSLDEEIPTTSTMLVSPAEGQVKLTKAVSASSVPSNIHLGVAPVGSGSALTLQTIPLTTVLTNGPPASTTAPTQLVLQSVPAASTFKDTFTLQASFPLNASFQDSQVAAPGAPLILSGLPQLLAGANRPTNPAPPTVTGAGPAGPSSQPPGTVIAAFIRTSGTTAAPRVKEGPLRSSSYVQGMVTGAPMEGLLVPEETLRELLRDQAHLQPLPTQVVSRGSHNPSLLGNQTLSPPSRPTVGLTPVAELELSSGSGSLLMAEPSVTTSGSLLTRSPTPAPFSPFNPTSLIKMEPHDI
ELF1, sequence (P32519 whole entry): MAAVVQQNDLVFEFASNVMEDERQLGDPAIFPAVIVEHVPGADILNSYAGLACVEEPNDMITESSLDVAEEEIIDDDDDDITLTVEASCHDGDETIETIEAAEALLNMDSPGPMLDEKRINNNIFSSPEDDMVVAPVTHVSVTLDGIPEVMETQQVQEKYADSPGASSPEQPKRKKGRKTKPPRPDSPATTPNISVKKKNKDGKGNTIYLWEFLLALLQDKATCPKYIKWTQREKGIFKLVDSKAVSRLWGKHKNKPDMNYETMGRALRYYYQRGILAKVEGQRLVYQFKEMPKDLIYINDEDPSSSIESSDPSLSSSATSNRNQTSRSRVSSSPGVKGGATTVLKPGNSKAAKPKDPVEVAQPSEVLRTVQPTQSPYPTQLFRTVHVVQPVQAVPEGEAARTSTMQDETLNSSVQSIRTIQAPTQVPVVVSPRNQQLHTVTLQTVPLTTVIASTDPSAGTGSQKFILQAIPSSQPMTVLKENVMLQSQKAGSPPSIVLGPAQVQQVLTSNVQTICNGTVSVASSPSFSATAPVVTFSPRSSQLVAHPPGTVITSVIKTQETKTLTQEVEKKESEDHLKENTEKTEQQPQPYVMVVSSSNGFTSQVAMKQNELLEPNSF
SPIB, sequence (Q01892 whole entry): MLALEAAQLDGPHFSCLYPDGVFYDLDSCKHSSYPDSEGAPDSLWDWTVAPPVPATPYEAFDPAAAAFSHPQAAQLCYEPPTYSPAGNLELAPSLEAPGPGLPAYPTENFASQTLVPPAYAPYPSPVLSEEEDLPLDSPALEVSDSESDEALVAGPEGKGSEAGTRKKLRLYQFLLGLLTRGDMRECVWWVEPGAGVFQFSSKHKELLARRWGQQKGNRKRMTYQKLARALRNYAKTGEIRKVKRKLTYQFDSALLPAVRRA
HSF1, sequence (Q00613 whole entry): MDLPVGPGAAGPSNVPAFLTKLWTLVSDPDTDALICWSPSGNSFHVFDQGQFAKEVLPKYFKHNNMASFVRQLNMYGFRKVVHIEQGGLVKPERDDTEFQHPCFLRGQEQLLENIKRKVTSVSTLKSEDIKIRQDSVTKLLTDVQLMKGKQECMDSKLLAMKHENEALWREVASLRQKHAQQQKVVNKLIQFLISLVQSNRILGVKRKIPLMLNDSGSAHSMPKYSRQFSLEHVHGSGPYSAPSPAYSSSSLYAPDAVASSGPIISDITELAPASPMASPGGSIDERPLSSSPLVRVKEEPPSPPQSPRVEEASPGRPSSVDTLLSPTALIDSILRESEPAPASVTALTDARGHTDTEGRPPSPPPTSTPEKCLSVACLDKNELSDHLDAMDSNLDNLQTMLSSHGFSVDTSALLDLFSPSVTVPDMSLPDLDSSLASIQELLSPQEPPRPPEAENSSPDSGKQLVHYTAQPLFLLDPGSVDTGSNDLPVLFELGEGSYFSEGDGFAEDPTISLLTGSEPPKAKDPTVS

Consider AAGGAA, for which the binding signal with FLI1 is 1.19 fold enrichment (6-mer frequency, TF over GST control); with ELK1 it was 1.27 fold enrichment (6-mer frequency, TF over GST control); with GABPA it was 1.2 fold enrichment (6-mer frequency, TF over GST control); in the experiment with ERG it was 1.44 fold enrichment (6-mer frequency, TF over GST control); in the experiment with ELF1, 1.25 fold enrichment (6-mer frequency, TF over GST control); in the experiment with EHF, 1.48 fold enrichment (6-mer frequency, TF over GST control). In addition, the binding signal with SPI1 is 1.48 fold enrichment (6-mer frequency, TF over GST control); with SPIB it was 1.29 fold enrichment (6-mer frequency, TF over GST control); with ELK3, 1.21 fold enrichment (6-mer frequency, TF over GST control); with FEV it was 1.19 fold enrichment (6-mer frequency, TF over GST control); in the experiment with ETV5, 1.35 fold enrichment (6-mer frequency, TF over GST control); with HSF1, 1.17 fold enrichment (6-mer frequency, TF over GST control). Also, the binding signal with SPIC is 1.36 fold enrichment (6-mer frequency, TF over GST control); with ELF4, 1.25 fold enrichment (6-mer frequency, TF over GST control); in the experiment with ELK4, 1.12 fold enrichment (6-mer frequency, TF over GST control); with ETV2, 1.31 fold enrichment (6-mer frequency, TF over GST control); with ELF3 it was 1.66 fold enrichment (6-mer frequency, TF over GST control); in the experiment with ETV1 it was 1.24 fold enrichment (6-mer frequency, TF over GST control).
